Test results taken from the supplement of paper PMC13380429.

What was measured:
[1] = test system: Vero E6 infected with SARS-CoV-2; test: morphology score (similarity to uninfected cells); higher = more like uninfected cells; settings: 24 h
[2] = test system: Vero E6 infected with SARS-CoV-2; test: SARS-CoV-2 infection rate relative to infected DMSO; higher = more infection, active = 60 or less; settings: 24 h

SMILES | morphology score [1] | SARS-CoV-2 infection rate [2]
CCC(C)(C)C(=O)C(=O)N1CCC[C@H]1C(=O)OCCCc1cccnc1 (10 µM) | -0.0394 | 116% (inactive)
Nc1ccccc1S(N)(=O)=O [2-aminobenzenesulfonamide] (10 µM) | -0.162 | 108% (inactive)
Oc1nc(O)c2nc(O)[nH]c2n1 [uric-acid] (10 µM) | -0.0319 | 106% (inactive)
Cc1cc(O)c(C(C)C)cc1Cl [chlorothymol] (10 µM) | -0.0977 | 104% (inactive)
O=c1cc(N2CCNCC2)oc2c(-c3ccccc3)cccc12 (10 µM) | 0.175 | 101% (inactive)
NS(=O)(=O)c1cc(-c2nnn[nH]2)c(NCc2cccs2)cc1Cl [azosemide] (10 µM) | 0.286 | 98.5% (inactive)
O=C(O)C(Cc1ccccc1[N+](=O)[O-])=NNc1nc(-c2ccc(Cl)c(Cl)c2)cs1 (10 µM) | 0.23 | 102% (inactive)
Cc1cc2c(s1)Nc1ccccc1N=C2N1CCN(C)CC1 [olanzapine] (10 µM) | -0.0599 | 108% (inactive)
CCCCCCCC/C=C\CCCCCCCC(N)=O [oleamide] (10 µM) | 0.242 | 94.5% (inactive)
O=C(O)CCC(=O)O [succinic-acid] (10 µM) | -0.0828 | 106% (inactive)
COc1cc2c(cc1OC(C)C)[C@H](c1ccc(Cl)cc1)N(c1ccc(N(C)C[C@H]3CC[C@H](N4CCN(C)C(=O)C4)CC3)cc1)C(=O)C2 (0.833333 µM) | 0.244 | 93.5% (inactive)
CCOC(=O)Nc1ccc(NCc2c(C)cc(C)cc2C)cc1N (10 µM) | -0.0161 | 108% (inactive)
COc1ccc(-n2[nH]c3c4c(ncc3c2=O)CCCCC4)cc1 (10 µM) | 0.194 | 96% (inactive)
CC(C)Cc1ccc(C(C)C(=O)O)cc1 (stereo not given) [ibuprofen] (10 µM) | 0.0447 | 108% (inactive)
CC[N+](C)(CC)CCOC(=O)C1c2ccccc2Oc2ccccc21 [methantheline] (10 µM) | 0.0949 | 106% (inactive)
Cc1ccc2c(N3CCN(CCc4cccc(N5CCNC5=O)c4)CC3)cccc2n1 (10 µM) | 0.325 | 84% (inactive)
CSc1nc2ccc3nc(NC(=O)C(c4ccccc4)c4ccccc4)sc3c2s1 (10 µM) | 0.0833 | 94.5% (inactive)
O=C(CBr)N1CC([N+](=O)[O-])([N+](=O)[O-])C1 (10 µM) | 0.0284 | 116% (inactive)
CN/C(=N\CCSCc1nc[nH]c1C)NC#N [cimetidine] (10 µM) | 0.151 | 97.5% (inactive)
C[C@@H](N[C@H]1CCCC[C@@H]1NC(=O)c1ccc(Cl)cc1)c1cccc2ccccc12 [Calhex-231] (10 µM) | 0.134 | 91.5% (inactive)
O=C(O)CSc1nnc(Br)n1-c1ccc(C2CC2)c2ccccc12 [lesinurad] (10 µM) | 0.0859 | 95% (inactive)
CCOC(=O)c1c(C)[nH]c2ccc3c(c12)CN1CCc2cc(OC)ccc2C1O3 (stereo not given) (10 µM) | 0.729 | 28.5% (active)

SMILES | morphology score [1] | SARS-CoV-2 infection rate [2]
CN1CCC[C@@H]1Cc1c[nH]c2ccc(CCS(=O)(=O)c3ccccc3)cc12 [eletriptan] (10 µM) | 0.207 | 102% (inactive)
O=c1cc(-c2ccccc2)oc2cc(O)cc(O)c12 [chrysin] (10 µM) | 0.175 | 104% (inactive)
COc1ccc(-c2cc(=O)c3c(O)cc(O)cc3o2)cc1O [diosmetin] (10 µM) | 0.205 | 106% (inactive)
Fc1ccccc1-c1nc2ccn(Cc3ccc(-c4ccc(C(F)(F)F)cc4C(F)(F)F)nn3)cc-2n1 [tegobuvir] (10 µM) | 0.081 | 102% (inactive)
CCC(=O)O[C@@H]1CC(=O)O[C@H](C)C/C=C/C=C/[C@H](OC(C)=O)[C@H](C)C[C@H](CC=O)[C@H](O[C@@H]2O[C@H](C)[C@@H](O[C@H]3C[C@@](C)(OC(C)=O)[C@@H](OC(=O)CC)[C@H](C)O3)[C@H](N(C)C)[C@H]2O)[C@H]1OC [miocamycin] (10 µM) | -0.0251 | 110% (inactive)
Cn1c(CNc2ccc(C(=N)N)cc2)nc2cc(C(=O)N(CCC(=O)O)c3ccccn3)ccc21 [dabigatran] (10 µM) | 0.269 | 96% (inactive)
CCOc1cncc(/C=C/CCNC)c1 (10 µM) | -0.0406 | 108% (inactive)
C/C=C1\NC(=O)[C@H]2CSSCC/C=C/[C@H](CC(=O)N[C@H](C(C)C)C(=O)N2)OC(=O)[C@H](C(C)C)NC1=O [romidepsin] (10 µM) | -0.211 | 114% (inactive)
Cc1cc(O)c(-c2ccc([C@@H](C)CN)cc2)c2c1[nH]c(=O)c1sccc12 (0.833333 µM) | -0.046 | 95% (inactive)
COc1ccccc1N1CCN(CCN2C(=O)c3ccccc3C(C)(C)C2=O)CC1 (10 µM) | 0.213 | 100% (inactive)
Nc1ccc(/N=N/c2ccccc2)c(N)n1 [phenazopyridine] (10 µM) | 0.34 | 87.5% (inactive)
CC(CCc1ccc(O)cc1)NCCc1ccc(O)c(O)c1 (stereo not given) [dobutamine] (10 µM) | -0.179 | 113% (inactive)
O=C(Cn1ccnc1[N+](=O)[O-])NCc1ccccc1 [benznidazole] (10 µM) | 0.0566 | 112% (inactive)
CCCCCCCCCCCCCCCCCCCCCCO [docosanol] (10 µM) | 0.0474 | 102% (inactive)
Cc1cc(O)c2c(=O)c3c(O)cc(O)c4c5c(O)cc(O)c6c(=O)c7c(O)cc(C)c8c1c2c(c34)c(c78)c65 [hypericin] (10 µM) | -0.152 | 114% (inactive)
CC(C(=O)O)c1ccc(CC2CCCC2=O)cc1 (stereo not given) [loxoprofen] (10 µM) | -0.0253 | 108% (inactive)
O=C1c2c(O)cc(O)cc2O[C@H](c2ccc(O)c(O)c2)[C@H]1O [taxifolin] (10 µM) | 0.187 | 99.5% (inactive)
Oc1cc(O)c2cc(O)c(-c3cc(O)c(O)c(O)c3)[o+]c2c1 [delphinidin] (10 µM) | 0.115 | 98.5% (inactive)
NNC(=O)CSc1nc2scc(-c3ccccc3)c2c(=O)n1-c1ccccc1 (10 µM) | -0.0192 | 99.5% (inactive)
O=C1[C@@H]2[C@H]3CC[C@H](C3)[C@@H]2C(=O)N1C[C@@H]1CCCC[C@H]1CN1CCN(c2nsc3ccccc23)CC1 [lurasidone] (10 µM) | 0.0507 | 96.5% (inactive)
S=C(NC1CCCCC1)N1CCC(c2cnc[nH]2)CC1 [thioperamide] (10 µM) | 0.083 | 96.5% (inactive)
COc1ccc(-c2ccc(=N)n(CCCC(=O)O)n2)cc1 [gabazine] (10 µM) | -0.176 | 103% (inactive)

SMILES | morphology score [1] | SARS-CoV-2 infection rate [2]
C=C1/C(=C\C=C2/CCC[C@]3(C)[C@@H]([C@H](C)CC[C@@H](O)C(C)C)CC[C@@H]23)C[C@@H](O)C[C@@H]1O [tacalcitol] (10 µM) | -0.24 | 120% (inactive)
c1cncc(CN2CCC(n3ncc4c(N5CCOCC5)nc(-c5ccc6[nH]ccc6c5)nc43)CC2)c1 (0.833333 µM) | 0.491 | 69% (inactive)
O=C(O)CNC(=O)C(CS)Cc1ccccc1 (stereo not given) [thiorphan] (10 µM) | 0.106 | 98.5% (inactive)
Cc1cnc(-c2ccccc2C(C)C)nc1NCc1ccc(-n2ccnn2)cc1 (10 µM) | 0.0189 | 101% (inactive)
Oc1ccc(O)cc1 [hydroquinone] (10 µM) | 0.00582 | 108% (inactive)
O=C(O)CCc1ccc(NCc2cccc(Oc3ccccc3)c2)cc1 (10 µM) | -0.132 | 116% (inactive)
NCCCCN [putrescine] (10 µM) | 0.0364 | 94% (inactive)
CCOc1ccc(/C=C2\NCCc3cc(OCC)c(OCC)cc32)cc1OCC [drotaverine] (10 µM) | 0.156 | 104% (inactive)
Cc1cnc(Nc2ccc(N3CCN(C)CC3)cc2)nc1Nc1cccc(S(=O)(=O)NC(C)(C)C)c1 (0.833333 µM) | 0.106 | 122% (inactive)
Nc1cccc(-c2cc3c(Oc4cccc(O)c4)ncnc3[nH]2)c1 (0.833333 µM) | 0.0833 | 104% (inactive)
O=C(O)CC[C@H]1CC[C@@](c2cc(F)ccc2F)(S(=O)(=O)c2ccc(Cl)cc2)CC1 (10 µM) | 0.0148 | 110% (inactive)
CC(C)[C@@H](C(=O)Nc1nccs1)c1ccc(Cl)cc1 (10 µM) | 0.0344 | 98.5% (inactive)
O=C(Nc1ccc([N+](=O)[O-])cc1Cl)c1cc(Cl)ccc1O [niclosamide] (0.833333 µM) | 0.0975 | 97% (inactive)
Cc1cc(I)ccc1Nc1c(C(=O)NOCC2CC2)cc(F)c(F)c1F (10 µM) | 0.0652 | 113% (inactive)
CCOc1cccc(NC(=O)c2ccc(N3CCCC3)c(C(F)(F)F)c2)c1 (10 µM) | 0.0793 | 102% (inactive)
CC(C)(O)CC(=O)O [beta-hydroxy-beta-methylbutyrate] (10 µM) | 0.0168 | 105% (inactive)
NP(N)(=O)NC(=O)c1ccc(F)cc1 [flurofamide] (10 µM) | 0.21 | 94.5% (inactive)
CC(C)S(=O)(=O)NC[C@H](C)c1ccc(-c2ccc(CCNS(C)(=O)=O)cc2)cc1 [mibampator] (10 µM) | 0.146 | 93% (inactive)
Cn1cc(-c2cnn3c(N)c(Br)c([C@@H]4CCCNC4)nc23)cn1 (10 µM) | 0.535 | 82% (inactive)
CC(=O)O[C@H]1Cc2ccccc2N(C(N)=O)c2ccccc21 [eslicarbazepine-acetate] (10 µM) | 0.137 | 106% (inactive)
CCCN(CCC)C(=O)Cc1c(-c2ccc(Cl)cc2)nc2ccc(Cl)cn12 [alpidem] (10 µM) | 0.0705 | 99.5% (inactive)
